According to PubChem BioAssay:

Assay: basal CRE-LacZ reporter activity in PC12 – cell-based, unstimulated, primary screen (AID 1145)
Conditions: no forskolin, luminescence, 4.5 h, higher = more signal, called active from +8 up or from −8 down

z-score, inactive:
Cc1ccc(S[C@]2(C(=O)NC3CC3)CC(=O)N(Cc3ccccc3)[C@@H]2c2ccc(CO)cc2)cc1 -0.295, O=C1C2C=CC(C(O)c3ccc(F)cc3)N(Nc3ccccc3)C2C(=O)N1c1ccccc1 (stereo not drawn) -0.522, Cc1cc(C)c(C(O)C2C=CC3C(=O)N(C)C(=O)C3N2Nc2ccccc2)c(C)c1 (stereo not drawn) 0.246, [N-]=[N+]=NCc1ccccc1C[C@]1(C(=O)NCCN2CCOCC2)N=C(c2ccc(OCCCO)cc2)O[C@H]1c1ccccc1N=[N+]=[N-] 1.65, O=C(OCCF)C1=CCC(c2cccc(Cl)c2)O1 (stereo not drawn) -0.0137, [N-]=[N+]=NCc1ccccc1C[C@]1(C(=O)NCC(O)CO)N=C(c2ccc(OCCCO)cc2)O[C@H]1c1ccccc1N=[N+]=[N-] (stereo partly drawn) 0.241, COCC1=C2[C@@H](CCc3ccccc3)OB(O)C[C@@H]2[C@@H]2C(=O)N(Cc3ccccc3)C(=O)[C@@H]2C1 0.663, [N-]=[N+]=Nc1ccccc1[C@H]1OC(c2ccc(OCCCO)cc2)=N[C@@]1(CCS(=O)(=O)c1ccccc1)C(=O)O 1.29

Assay: forskolin-driven CRE-LacZ activity in PC12 – cell-based, CRE-LacZ reporter, forskolin-stimulated, primary screen (AID 1146);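 further: PC12 cells with 6xCRE LacZ reporter stimulated by forskolin 10 µM; beta-galactosidase reporter signal reflecting CREB driven transcription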
Conditions: luminescence, 4.5 h, higher = more signal, called active from +8 up or from −8 down

z-score, inactive:
COCC(=C=CC[C@@H](O)c1ccc(CO)o1)CCO -0.845, CC(C)N1C(=O)c2ccccc2[C@@H](C(=O)NCCCN(C)C)[C@@H]1c1ccc(CO)cc1 -0.0135, C=C[C@@H](COC(C)=O)N(Cc1ccc([N+](=O)[O-])cc1)S(=O)(=O)c1ccc(Br)cc1 0.127, CC(C)C(=C=CC[C@@H](O)c1ccccc1OCCO)C[C@@H](O)c1ccccn1 -0.3, C=CCNC(=O)[C@@H]1[C@H]2C(=O)O[C@H](c3ccccc3)[C@H](c3ccccc3)N2[C@H](c2ccc(O)cc2)[C@@]12C(=O)N(C(=O)OCCOC)c1ccccc12 -0.0406, CC(C)(C)OC(=O)CC[C@@]1(C(=O)NCCN2CCOCC2)N=C(c2ccc(OCCCO)cc2)O[C@@H]1c1ccccc1 -0.998, N#Cc1ccc(NN2C(C(O)C3CCCCC3)C=CC3C(=O)N(c4ccccc4)C(=O)C32)cc1 (stereo not drawn) 1.47, C=CCN1C(=O)[C@]2(O[C@H](CCO)[C@@H]([Si](C)(C)c3ccc(OC)cc3)[C@@H]2C)c2cc(NC(=O)[C@H](C)O)ccc21 -0.144, O=C1O[C@H](c2ccccc2)[C@H](c2ccccc2)N2[C@H]1[C@@H](C(=O)N1CCN(c3ncccn3)CC1)[C@]1(C(=O)Nc3ccccc31)[C@H]2c1ccc(OCCO)cc1 -0.222, O=C1OCCC/C=C\[C@H]2OC34C=CCN(Cn5nnc6ccccc65)C(=O)[C@H]3N(CCCCCO)C(=O)[C@@H]4C12 (stereo partly drawn) -0.26, COc1cc2c(cc1OC)CN(C(=O)[C@@H]1[C@H]3C(=O)O[C@H](c4ccccc4)[C@H](c4ccccc4)N3[C@H](c3ccccc3OCCO)[C@@]13C(=O)Nc1ccc(C#CCNC(N)=O)cc13)CC2 -0.0826, COC(=O)[C@@]1(Cc2ccccc2)[C@H]2c3cc(C(=O)N4CCCC4)n(C)c3C[C@H]2CN1C(=O)c1ccccc1 0.504, O=C1O[C@H](c2ccccc2)[C@H](c2ccccc2)N2[C@H]1[C@@H](C(=O)Nc1nc3ccccc3s1)[C@]1(C(=O)Nc3ccccc31)[C@H]2c1ccc(O)cc1 0.757, CCN(CC)c1ccc(N2CC=CC34O[C@@H]5C=CCCOC(=O)C5[C@H]3C(=O)N(CCCCCO)[C@@H]4C2=O)cc1 (stereo partly drawn) -0.686, COCCOC(=O)N1C(=O)[C@@]2(c3cc(C#CCC(C(=O)OC)C(=O)OC)ccc31)[C@H](c1ccc(O)cc1)N1[C@H](c3ccccc3)[C@H](c3ccccc3)OC(=O)[C@H]1[C@@H]2C(N)=O 0.305, NC(=O)NCC#Cc1ccc2c(c1)[C@]1(C(=O)N2)[C@H](C(=O)N2CCCCCCC2)[C@H]2C(=O)O[C@H](c3ccccc3)[C@H](c3ccccc3)N2[C@@H]1c1ccc(OCCO)cc1 0.0646, CC(C)N1CC=CC23O[C@@H]4C=CCOC(=O)[C@@H]4[C@H]2C(=O)N(CCO)[C@@H]3C1=O (stereo partly drawn) -0.67, COc1ccc(CCNC(=O)[C@@]2(c3ccc([N+](=O)[O-])cc3)CC(=O)N(CC34CC5CC(CC(C5)C3)C4)[C@@H]2c2ccc(CO)cc2)cc1 0.164, COCCOC(=O)N1C(=O)[C@@]2(c3ccccc31)[C@H](C(=O)NC[C@H](O)c1ccccc1)[C@H]1C(=O)O[C@H](c3ccccc3)[C@H](c3ccccc3)N1[C@@H]2c1ccc(OCCO)cc1 -0.686, COc1ccc(C(O)C2C=CC3C(=O)NC(=O)C3N2Nc2ccccn2)cc1OCc1ccccc1 (stereo not drawn) 0.124, COCCOC(=O)N1C(=O)[C@@]2(c3cc(C#CC4=CCCCC4)ccc31)[C@H](C(=O)NC[C@H](O)c1ccccc1)[C@H]1C(=O)O[C@H](c3ccccc3)[C@H](c3ccccc3)N1[C@@H]2c1ccc(O)cc1 -1.04, COc1ccc([Si](C)(C)[C@@H]2[C@@H](CCn3cc([C@H](O)c4ccccc4)nn3)O[C@]3(C(=O)N(Cc4ccc(N5C(=O)c6cccc7cccc5c67)cc4)c4ccccc43)[C@H]2C)cc1 -1.68, [N-]=[N+]=NCc1ccccc1C[C@]1(C(=O)O)N=C(c2ccc(OCCCO)cc2)O[C@H]1c1ccccc1CN=[N+]=[N-] 2.69, CC(C)NC(=O)[C@@H]1c2ccccc2C(=O)N(Cc2ccccc2)[C@H]1c1ccc(CO)cc1 0.669, COCCOC(=O)N1C(=O)[C@@]2(c3cc(C#CCNC(N)=O)ccc31)[C@H](c1ccccc1OCCO)N1[C@H](c3ccccc3)[C@H](c3ccccc3)OC(=O)[C@H]1[C@@H]2C(N)=O 5.24, O=C1C2C=CC(C(O)c3ccc(B(O)O)cc3)N(Nc3ccccc3)C2C(=O)N1c1ccccc1 (stereo not drawn) 1.11, COC(=O)[C@@]1(Cc2ccc(F)cc2)[C@H]2c3cc(C(=O)N(C)C)n(CCc4ccccn4)c3C[C@H]2CN1C(=O)c1ccccc1 -0.038, Cc1ccc(S[C@]2(C(=O)NC3CC3)CC(=O)N(Cc3ccccc3)[C@@H]2c2ccc(CO)cc2)cc1 0.473, O=C1C2C=CC(C(O)c3ccc(F)cc3)N(Nc3ccccc3)C2C(=O)N1c1ccccc1 (stereo not drawn) -0.49, Cc1cc(C)c(C(O)C2C=CC3C(=O)N(C)C(=O)C3N2Nc2ccccc2)c(C)c1 (stereo not drawn) -0.354, [N-]=[N+]=NCc1ccccc1C[C@]1(C(=O)NCCN2CCOCC2)N=C(c2ccc(OCCCO)cc2)O[C@H]1c1ccccc1N=[N+]=[N-] -0.891, O=C(OCCF)C1=CCC(c2cccc(Cl)c2)O1 (stereo not drawn) 0.351, [N-]=[N+]=NCc1ccccc1C[C@]1(C(=O)NCC(O)CO)N=C(c2ccc(OCCCO)cc2)O[C@H]1c1ccccc1N=[N+]=[N-] (stereo partly drawn) -1.78, COCC1=C2[C@@H](CCc3ccccc3)OB(O)C[C@@H]2[C@@H]2C(=O)N(Cc3ccccc3)C(=O)[C@@H]2C1 -0.0777, [N-]=[N+]=Nc1ccccc1[C@H]1OC(c2ccc(OCCCO)cc2)=N[C@@]1(CCS(=O)(=O)c1ccccc1)C(=O)O -0.197
